Shown are actives, neighbours in structure and some others; about 7.4% of the full set was active somewhere.
FLuc counter: firefly luciferase modulation, counter-screen for miR-21 project. P08659. purified FLuc, Km substrates, luminescence inhibition. Potency, µM (titrated, usually from 57.5 µM), without a hit: at the highest dose activity change, negative = inhibition, most hits filed as inhibitors. hit rate 6.9% among 360,000. AID 588342;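 note: plate controls were vehicle for no effect and reference inhibitor for full effect; nearly all actives have a fitted effect of over 55% in size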
Target sequence (P08659 whole entry, looked up): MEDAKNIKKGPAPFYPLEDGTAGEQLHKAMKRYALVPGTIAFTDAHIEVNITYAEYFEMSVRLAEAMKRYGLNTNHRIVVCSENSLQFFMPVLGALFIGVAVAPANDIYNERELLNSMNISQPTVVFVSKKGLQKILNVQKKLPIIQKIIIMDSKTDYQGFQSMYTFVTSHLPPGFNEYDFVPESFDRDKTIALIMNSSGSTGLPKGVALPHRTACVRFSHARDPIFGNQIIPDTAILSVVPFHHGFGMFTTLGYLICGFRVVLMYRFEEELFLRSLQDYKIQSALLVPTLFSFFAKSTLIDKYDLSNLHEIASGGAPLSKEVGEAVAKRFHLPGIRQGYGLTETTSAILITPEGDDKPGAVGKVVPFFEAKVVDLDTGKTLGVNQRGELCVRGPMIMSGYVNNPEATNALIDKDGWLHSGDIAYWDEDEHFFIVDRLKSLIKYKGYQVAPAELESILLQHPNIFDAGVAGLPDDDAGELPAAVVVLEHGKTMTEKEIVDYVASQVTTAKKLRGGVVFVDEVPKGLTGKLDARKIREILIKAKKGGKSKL
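Purified P. pyralis luciferase (10nM final) with 10uM D-luciferin and 10uM ATP (Km levels) in 50mM Tris acetate pH 7.5, 10mM Mg acetate, 0.01% Tween-20, 0.05% BSA; qHTS 6-point titration, ~60 µM downward; luminescence read.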
ELG1 genotox: genotoxicity induction in ELG1-luciferase HEK293T cells. HEK293T ELG1-luciferase reporter, luminescence, 16 h. Potency, µM (top dose mostly 46 µM), for inactives: at the top dose activity change, positive = activation, hits mostly activators. hit rate 1.3% among 330,000. AID 504466; note: % of control where 0% means no effect; nearly all actives have a fitted effect of over 60% in size
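HEK293T cells expressing luciferase-tagged ELG1 were treated with compound or DMSO for 16 hr at 37°C. Luciferase activity was then read after 30 min with ONE-Glo at room temperature; rising signal flags genetic stress.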
Rab9 prom act: Rab9 promoter activation; Huh7 Rab9 promoter-luciferase reporter, luminescence, 24 h; Potency, µM (series often up to 9.22 µM), without a hit: top-dose activation, negative = inhibition, hits mostly activators; hit rate 2.8% among 320,000; note: % of control where 0% means no effect; nearly all actives have a fitted effect of over 60% in size
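Huh7 reporter line, Rab9 promoter upstream of luciferase. Compound exposure 24 h at 37 °C in reduced-serum medium with 10% FBS. Read-out: luminescence.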
SMN2 splice enh: enhancers of SMN2 splice variant expression. HEK293 SMN2-luciferase splicing reporter, luminescence, 30-36 h. Potency, µM (top dose mostly 46.1 µM), for inactives: at the top dose activity change, positive = activation, hits mostly activators. hit rate 2.8% among 210,000; note: % of control where 0% means no effect; nearly all actives have a fitted effect of over 55% in size
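HEK293 cells carry an SMN2 minigene-luciferase reporter in which exon 7 inclusion puts luciferase in frame. Cells were seeded at 2000 cells/well, attached for 10-12 hours, then exposed to compounds for 30-36 hours at 37C before ONE-Glo luminescence.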
NPC1 prom act: NPC1 promoter activation | Potency, µM (series often up to 9.22 µM), for inactives: at the top dose activation, actives largely listed as activators | hit rate 2.4% among 320,000 | Huh7 NPC1 promoter luciferase reporter, 24 h; note: % of control where 0% means no effect; nearly all actives have a fitted effect of over 60% in size
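Luminescence from an NPC1 promoter-driven luciferase reporter in stably transfected Huh7 cells was measured after 24 h compound treatment at 37 °C, followed by 10 min ambient incubation with luciferase detection reagent.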
The depositor's hits bear a star; ? = inconclusive; . = no result given; [ ] = dose if it differs, or a comment. Calls come from the whole dose curve; as a rule, active = well fitted curve in the direction sought with a large enough effect; inconclusive = small, poorly fitted or top-dose-only effect, or another doubt; inactive = no such curve, though single readings can be large; an effect the other way counts as inactive or inconclusive. Potency is the fitted concentration of half-maximal effect.

SMILES | FLuc counter | ELG1 genotox | Rab9 prom act | SMN2 splice enh | NPC1 prom act
CN(C)S(=O)(=O)c1ccc(C(=O)Nc2nc(-c3ccccc3)c(C(=O)c3ccccc3)s2)cc1 | -3% | -1% | 2% | -56% | 4%
CCOC(=O)N1CCc2c(sc(NCc3ccc(OC)c(Br)c3)c2C(=O)Nc2cc(OC)ccc2OC)C1 | -7% | . | . | . | .
Cc1cc(C)cc(CC2CC(=O)N(c3nc(C)cc(C)n3)C2=O)c1 (configuration not stated) | 21µM* | 15% | ? | -1% | 29%
Cc1ccc(NC(=O)Cc2nnc(SCC(=O)NC3=NCCS3)n2C)cc1 | ? | -1% | 0% | . | 0%
CCCCn1c(N)c(N(CC(C)C)C(=O)c2cc(Cl)nc3ccccc23)c(=O)[nH]c1=O | 3% | 0% | -8% | . | -3%
COC(=O)CSc1nnc(-c2sc3ccccc3c2Cl)o1 | 5.4µM* | -2% | 4% | -10% | -6%
CS(=O)(=O)Nc1cccc(S(=O)(=O)N2CCN(C(=O)c3ccccc3)CC2)c1 | 4% | -2% | -4% | . | 0%
Brc1ccc(-c2nc(-c3cccnc3)no2)o1 | 17µM* | ? | 2.8µM* | ? | 4µM*
N#Cc1cc(-c2ccccc2)cnc1Sc1ccccc1 | 21µM* | 0% | 5% | 6% | 1%
c1ccc(-n2cnnc2SCc2nc3ccccc3s2)cc1 | 17µM* | ? | 29% | -17% | 3%
Cc1cccc(-n2ncc3c(NCCCn4ccnc4)ncnc32)c1 | ? | ? | ? | 7.1µM* | 27%
O=C(O)CCCSc1nc2ccccc2s1 | . | . | . | 2%[9.22 µM] | .
O=C(Nc1nccs1)c1ccc(-c2ccc(Cl)cc2)o1 | 0.21µM* | ? | 1µM* | 11µM* | 1.4µM*
Nc1ccc(CCc2nc3ccccc3o2)cc1 | 2.7µM* | 2.9µM* | 1.6µM* | 13µM* | 2.5µM*
Cc1ccc(N=Nc2c(=O)[nH]n3c(=O)cc(C)[nH]c23)cc1 | 15µM* | ? | 7% | -37% | 6%
COc1ccc(N2CC(C(=O)NCc3nnnn3-c3ccc(C)c(C)c3)CC2=O)cc1 (configuration not stated) | 1% | 5% | 1% | . | -4%
COc1cccc(/C=N/NC(=O)c2ccc3nc[nH]c3c2)c1O | 19µM* | -2% | -3% | . | 4%
CCc1ccc(CNC(=O)C2COc3ccccc3C2)cc1 (configuration not stated) | 0% | . | . | . | .
COc1cccc(N2CCN(C(=O)c3ccc(NC(=O)c4nsc5ccccc45)cc3)CC2)c1 | 1.2µM* | . | . | . | .
CCCN(CCC)CCNC(=O)CCC(=O)Nc1ccc2nc(N3CCOCC3)cc(C)c2c1 | -1% | ? | 3.5µM* | . | ?
O=C(O)c1ccc(NC(=O)c2ccc3c(c2)C(=O)N(CC2CCCO2)C3=O)cc1 (configuration not stated) | ? | -1% | -2% | . | 3%
Cc1ccc(-c2nc(CC(=O)Nc3cccc(S(=O)(=O)NC4=NCCC4)c3)cs2)cc1 | ? | -2% | 2% | . | 0%
Cc1cccc(C)c1NC(=O)CNC(=O)Cc1c[nH]c2ccccc12 | 6% | -1% | -3% | . | -2%
CCCC(=O)Nc1cccc(NC(=O)c2ccc3c(c2)OCCO3)c1 | 9.5µM* | ? | 19% | 13µM* | 23%
CCOC(=O)C(C)N1C(=O)S/C(=C/c2ccc3c(c2)n(C)c(=O)n3C)C1=O (configuration not stated) | -1% | ? | 20% | 8% | -6%
SMILES | FLuc counter | ELG1 genotox | Rab9 prom act | SMN2 splice enh | NPC1 prom act
Cc1cc(C(=O)N/N=C/c2cccnc2)cs1 | ? | 7% | 17% | ? | 0%
CC(=O)Nc1ccc(NC(=S)NC(=O)c2oc3ccccc3c2C)cc1 | 0% | 10% | 6% | -24% | 1%
Cc1cc(=O)n2c3ccccc3n(C)c2n1 | -1% | 5% | 6% | . | -4%
COc1ccc(C2=NN(CN3C(=O)C(=O)c4ccccc43)C(c3ccc(OC)cc3)C2)cc1 (configuration not stated) | ? | ? | 3.5µM* | 10µM* | ?
CC(Cc1ccco1)NC(=O)c1cccc(S(=O)(=O)N(C)C)c1 (configuration not stated) | ? | 15µM* | ? | . | ?
O=C(CNc1ccc2ccccc2c1)N/N=C/c1cc2ccccc2nc1Cl | 15µM* | -2% | -3% | -17% | 7%
CNc1nnc(SCC(=O)c2cc(C)n(C3CC3)c2C)s1 | . | ? | 3.5µM* | . | ?
Cc1cc(NC(=O)c2ccc(Cn3nc(C)c(Br)c3C)o2)no1 | -1% | 5% | 1% | 20µM* | -4%
Cc1cccc(NC(=O)Cn2c(=O)n(CCc3ccccc3)c(=O)c3ccccc32)c1 | -2% | . | . | -6% | .
CCOc1ccc2oc(C(=O)O)c(C)c2c1 | ? | 9% | 22% | . | 18%
COc1ccccc1-c1noc(-c2cccnc2)n1 | ? | 21µM* | 14% | 1% | 22%
N#CC1(NC(=O)Cn2ncc(Cl)c(Cl)c2=O)CCCCC1 | 6% | -51% | -41% | . | -40%
COc1ccc(C(=O)NCCn2cc(SCC(=O)NCc3ccco3)c3ccccc32)cc1 | 17µM* | 5% | ? | -50% | 20%
CC(NC(=O)CNC(=O)c1ccc2c(c1)OCO2)c1ccc(S(N)(=O)=O)cc1 (configuration not stated) | 3% | 2% | 3% | . | -3%
CCc1noc(-c2ccc(N(C)Cc3ccc(OC)cc3)c([N+](=O)[O-])c2)n1 | -14% | . | . | . | .
O=C(Nc1cccc(-c2ccc(N3CCOCC3)nn2)c1)c1ccc(Cl)cc1 | 2.1µM* | ? | ? | . | ?
CCOC(=O)c1ccc(NC2SC(=O)N(Cc3cccc(C(=O)O)c3)C2=O)cc1 (configuration not stated) | 24µM* | . | . | ? | .
CC(=C\c1ccccc1)/C=C1/SC(=S)N(CCCC(=O)O)C1=O | 27µM* | -1% | -20% | . | -15%
c1coc(-c2nc3nc4ccccc4nc3n2-c2ccc3c(c2)OCCO3)c1 | 3.8µM* | -6% | 15% | -20% | 2%
CCc1cccc(NC(=O)c2oc3ccc4c(c3c2C)C(=O)CC(C)(C)O4)c1 | 0.85µM* | . | . | . | .
COc1ccc(C(=O)Nn2c(SCC(=O)c3ccc(Cl)cc3)nc3ccccc3c2=O)cc1 | 4.8µM* | ? | 0.5µM* | -88% | 0.45µM*
Nc1ccc2oc(=O)c(-c3ccccc3)cc2c1 | ? | ? | 19% | . | ?
Cc1cccc(CC(C)NC(=O)c2oc3c(F)cccc3c2C)n1 (configuration not stated) | -16% | -2% | 6% | . | 0%
Cc1cccc(N2CCN(S(=O)(=O)c3ccc4oc(=O)c5ncn(C)c5c4c3)CC2C)c1 (configuration not stated) | -7% | . | . | . | .
CC(=O)c1sc(NC(=O)c2oc3ccc(F)cc3c2C)nc1C | 1.9µM* | 18% | 2.8µM* | . | 2.2µM*
C[C@H](CO)N1C[C@H](C)[C@@H](CN(C)CC2CCCCC2)Oc2c(NC(=O)CCC(F)(F)F)cccc2C1=O | . | 0% | . | . | .
CC(=O)NN1C(=O)/C(=C\c2ccc(O)cc2)SC1=S | 17µM* | 4% | -11% | . | 5%
O=C(Nc1nc(-c2ccccn2)cs1)c1ccco1 | ? | ? | 10% | -85% | 24%

Screens as filed in PubChem BioAssay.
